Bioassay records from PubChem BioAssay.
NPC1 promoter act = qHTS Assay for NPC1 Promoter Activators. 320,000 tested, 2.4% active. Potency, µM (doses to about 9.22 µM), for inactives: at the top dose activation, most hits filed as activators. AID 485313, 2010. Huh7 NPC1 promoter luciferase reporter, 24 h; note: % of control where 0% means no effect; nearly all actives have a fitted effect of over 60% in size
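Readout is luciferase luminescence, reflecting NPC1 promoter activation in stably transfected Huh7 cells after 24 h compound exposure at 37 °C in reduced-serum medium with 10% FBS.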
FLuc modulator = qHTS profiling assay for firefly luciferase inhibitor/activator using purifed enzyme and Km concentrations of substrates (counterscreen for miR-21 project). 360,000 tested, 6.9% active. Potency, µM (top dose mostly 57.5 µM), for the others: top-dose activity change, negative = inhibition, most hits filed as inhibitors. Luciferin 4-monooxygenase (Photinus pyralis), P08659. purified FLuc, Km substrates, luminescence inhibition. AID 588342, 2011;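 note: plate controls were vehicle for no effect and reference inhibitor for full effect; nearly all actives have a fitted effect of over 55% in size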
Target sequence (P08659 whole entry, looked up): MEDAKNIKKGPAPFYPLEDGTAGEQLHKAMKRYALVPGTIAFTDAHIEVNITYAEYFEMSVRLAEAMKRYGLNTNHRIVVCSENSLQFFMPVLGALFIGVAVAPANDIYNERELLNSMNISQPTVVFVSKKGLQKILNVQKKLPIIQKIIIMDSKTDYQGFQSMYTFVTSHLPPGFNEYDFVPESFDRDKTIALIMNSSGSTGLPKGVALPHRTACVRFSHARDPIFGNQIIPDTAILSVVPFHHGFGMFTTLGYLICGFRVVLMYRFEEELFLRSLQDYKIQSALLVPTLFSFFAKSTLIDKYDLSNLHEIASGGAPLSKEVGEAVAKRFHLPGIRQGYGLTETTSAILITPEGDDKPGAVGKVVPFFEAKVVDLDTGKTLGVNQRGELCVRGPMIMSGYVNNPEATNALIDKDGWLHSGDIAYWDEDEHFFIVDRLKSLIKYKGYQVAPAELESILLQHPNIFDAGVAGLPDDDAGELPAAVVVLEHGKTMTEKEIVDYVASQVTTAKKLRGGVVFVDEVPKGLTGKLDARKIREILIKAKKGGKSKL
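Purified P. pyralis luciferase, 10 nM final, with Km-level 10 uM D-luciferin and 10 uM ATP in 50 mM Tris acetate pH 7.5, 10 mM Mg acetate, 0.01% Tween-20, 0.05% BSA; 6-point qHTS titration about 60 µM downward; luminescence read.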
SMN2 splice up = qHTS Assay for Enhancers of SMN2 Splice Variant Expression; HEK293 SMN2-luciferase splicing reporter, luminescence, 30-36 h; Potency, µM (series often up to 46.1 µM), inactives show at the top dose activity change, positive = activation, actives largely listed as activators; 210,000 tested, 2.8% active; AID 1458, 2008; note: % of control where 0% means no effect; nearly all actives have a fitted effect of over 55% in size
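HEK293 cells carry an SMN2 […]–luciferase reporter in which exon 7 inclusion puts luciferase in frame. Cells were plated 10-12 h before compound addition, then incubated 30-36 h at 37C. ONE-Glo luminescence was read; sodium butyrate at 4.5 mM final served as control.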
Rab9 promoter act = qHTS Assay for Rab9 Promoter Activators; Huh7 Rab9 promoter-luciferase reporter, luminescence, 24 h; Potency, µM (titrated, usually from 9.22 µM), without a hit: top-dose activation, negative = inhibition, usual class: activators; 320,000 tested, 2.8% active; AID 485297, 2010; note: % of control where 0% means no effect; nearly all actives have a fitted effect of over 60% in size
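Huh7 cells stably carrying a Rab9 promoter-luciferase reporter, 1500 cells per well in OP-MEM I with 10% FBS, treated with compound 24 hours at 37C. Luciferase activity read by luminescence after 10 minutes with Amplite reagent.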
ELG1 genotoxic = qHTS screen for small molecules that induce genotoxicity in human embryonic kidney (HEK293T) cells expressing luciferase-tagged ELG1. HEK293T ELG1-luciferase reporter, luminescence, 16 h. Potency, µM (top dose mostly 46 µM), without a hit: at the highest dose activity change, positive = activation, most hits filed as activators. 330,000 tested, 1.3% active; note: % of control where 0% means no effect; nearly all actives have a fitted effect of over 60% in size
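Luminescence read-out: rising ELG1-luciferase signal, reflecting elevated ELG1 protein under genetic stress, flags genotoxic compounds. Cells were treated for 16 hr at 37 °C before ONE-Glo detection.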
* hit, by the source's call; ? = inconclusive; nt = not tested or not shown; [ ] = dose if it differs, or a comment. This is a sample that favours compounds with a hit; in the whole collection about 7.4% have one here. Calls come from the whole dose curve; as a rule, active = well fitted curve in the direction sought with a large enough effect; inconclusive = small, poorly fitted or top-dose-only effect, or another doubt; inactive = no such curve, though single readings can be large; an effect the other way counts as inactive or inconclusive. Potency is the fitted concentration of half-maximal effect.

SMILES	NPC1 promoter act	FLuc modulator	SMN2 splice up	Rab9 promoter act	ELG1 genotoxic
COc1ccccc1CCNC(=O)C(=O)NCC1CCCN1S(=O)(=O)c1ccccc1 (stereo not drawn)	-8%	0%	nt	0%	-12%
CN(CC(=O)Nc1ccc(Cl)c(C(F)(F)F)c1)C(=O)CCNC(=O)c1ccco1	1%	8%	nt	-2%	-2%
Cc1c(F)cccc1NC(=O)C1CCCN1S(=O)(=O)c1ccc(F)cc1 (stereo not drawn)	nt	-7%	-15%	nt	nt
Cc1cn2c(=O)cc(COC(=O)c3cccc(NC(=O)c4ccc(C(C)(C)C)cc4)c3)nc2s1	nt	0.76µM*	nt	nt	nt
Cc1ccc(/C=C/c2onc(C)c2S(=O)(=O)N2CCC(C(=O)Nc3ccc(C)c(N(C)C)c3)CC2)cc1	nt	0%	nt	nt	nt
Cc1nc2ccc(NC(=S)NC3CCCCC3)cc2nc1C	?	17µM*	17%	3.5µM*	6%
COc1ccc(C(=O)n2c(SC)nc3cc4c(cc32)OCCO4)cc1	17%	19µM*	9%	29%	?
COc1ccc(NC(=O)CCNS(=O)(=O)c2cc(Br)cnc2N)cc1OC	-1%	1%	nt	-2%	0%
Cc1nnc2ccc(-c3cccc(NS(=O)(=O)c4cc(F)ccc4F)c3)nn12	-13%	0%	nt	1%	2%
COc1ccc2c(c1)OC/C(=C/c1ccc(O)c(O)c1)C2=O	nt	nt	3%	nt	nt
Cc1ccc(NC(=O)c2ccc(CSc3nnc(C)s3)cc2)c(C)c1	?	13µM*	12%	?	5%
CC(Oc1cccc(Cl)c1)C(=O)Nc1ccc(N2CCOCC2)cc1N1CCOCC1 (stereo not drawn)	3%	2%	nt	3%	-4%
CC(C)CN(CCCNC(=O)c1cc(-c2cccs2)nc2ccccc12)CC(C)C	nt	-6%	2%	nt	nt
Cc1ccc(NC(c2nnc(-c3ccccc3)o2)c2ccccc2F)c(Cl)c1 (stereo not drawn)	nt	-4%	-14%	nt	nt
O=C(Oc1ccccc1F)c1ccc2c(=O)n3c(nc2c1)CCC3	-1%	15µM*	nt	2%	1%
COc1cccc(C(=O)N/N=C(\C)CC(=O)Nc2ccc(N(C)C)cc2)c1	0%	?	nt	-2%	1%
CCN(CC)CCCNC(=O)CCCn1c(=O)[nH]c2ccc(Br)cc2c1=O	nt	-2%	6%	nt	nt
COCCNC(=O)c1cnn2c(C(F)(F)F)cc(-c3ccc(C)cc3)nc12	-5%	1%	-13%	-11%	-11%
O=C(CSc1nc2ccccc2o1)c1ccc2c(c1)OCCO2	28%	8.5µM*	-1%	?	?
COc1ccc(NC(=S)Nc2ccccn2)cc1	3.2µM*	13µM*	nt	2.5µM*	?
O=C(CSc1nnc2ccccn12)c1ccc2c(c1)OCCO2	1.1µM*	4.8µM*	11µM*	1µM*	2.9µM*
CCOc1ccccc1CNC(=O)CCc1c(C)nn(-c2ccc(N3CCCCC3)nn2)c1C	nt	-17%	nt	nt	nt
Clc1ccccc1-c1ncc(-c2ccccc2)o1	2.5µM*	1.3µM*	nt	2.8µM*	4.6µM*
c1ccc(SCCc2ccncc2)cc1	11%	-22%	-22%[9.22 µM]	-1%	1%
Cc1ccc(-c2nc3cc(C)ccc3o2)cc1	?	0.17µM*	11µM*	0.63µM*	0.52µM*
SMILES	NPC1 promoter act	FLuc modulator	SMN2 splice up	Rab9 promoter act	ELG1 genotoxic
CCCCNC(=O)CCCCCNS(=O)(=O)c1ccc(Br)cc1	-1%	-7%	-18%	7%	-3%
c1ccc(-c2noc(-c3ccc4c(c3)OCO4)n2)cc1	0.45µM*	0.48µM*	5µM*	0.28µM*	0.41µM*
COc1ccc(-c2nnc(-c3ccc(Br)o3)o2)cc1OC	27%	?	nt	22%	?
Clc1ccc(-c2nc(C3CCCCC3)no2)cc1	3.2µM*	4.8µM*	?	3.2µM*	12%
O=C(NCc1cccnc1)C(=O)Nc1nc2ccccc2s1	14%	15µM*	-13%	22%	?
C=CCc1ccc(OCCn2cccc2C=O)c(OC)c1	?	17µM*	-9%	?	15%
COc1cccc(/C=C/C(=O)c2cccc([N+](=O)[O-])c2)c1	-9%	8.5µM*	-3%	-2%	?
CCCc1nn(C)c(C(=O)Nc2ccc3ccccc3c2)c1Cl	?	11µM*	14µM*	?	?
Cc1cc(=O)[nH]c(N=N/C(=N/Nc2ccc(O)cc2)c2ccccc2)n1	4%	11µM*	-55%	0%	?
O=C(Nc1cccc(C(=O)O)c1)Nc1ccc2c(c1)OCO2	?	0.11µM*	nt	?	-21%
Cc1ccc(NC(=O)/C(=C\c2ccco2)NC(=O)c2ccco2)cc1	1%	-17%	nt	-9%	5%
Cc1ccc(S(=O)(=O)N2CCOCC2)cc1NC(=O)COC(=O)/C=C/c1ccc(F)cc1	nt	nt	nt	nt	-2%
Cn1c(=NC(=O)CS(=O)(=O)c2ccccc2)sc2ccccc21	?	2%	nt	?	12%
N/C(=N\OC(=O)COc1cc(Cl)c(Cl)cc1Cl)c1ccccn1	0.79µM*	2.4µM*	11µM*	1.1µM*	?
Cc1ccc(NC(=O)c2ccc(OCC3CCCO3)cc2)c(C)c1 (stereo not drawn)	21%	?	?	?	14%
N#Cc1ccccc1NC(=O)c1ccc(-c2ccccc2Cl)o1	4µM*	?	?	?	?
O=C(COC(=O)c1cccs1)NCCC1=CCCCC1	-1%	19µM*	?	8%	-1%
CCOc1ccc(C(=O)Nc2nc(C)c(C(=O)OC)s2)cc1	?	0.76µM*	nt	?	21µM*
Nc1ncccc1OCc1ccc(Br)cc1	?	17µM*	?	2.2µM*	14%
O=C(CN1C(=O)NC2(CCc3ccccc32)C1=O)Nc1ccccc1Cl (stereo not drawn)	nt	nt	nt	nt	-3%
CCc1ccc(OCC(=O)Nc2ccc3[nH]ncc3c2)cc1	1%	?	nt	9%	-13%
Cc1ccc(NC(=O)c2cccs2)cc1	2.5µM*	12µM*	?	2.5µM*	13µM*
C(#CC1CCCCC1)c1ccc2c(c1)COc1c3ccccc3nn1-2	?	4.8µM*	nt	?	19%
CNC(=S)NCCc1ccccc1	-2%	-2%	nt	1%	3%
CCc1nnc(NC(=O)CSc2nc(C)cc(C)c2C#N)s1	?	?	11µM*	0.5µM*	?
CCC(C(=O)OC)n1nnc2sc(-c3ccccc3)cc2c1=O (stereo not drawn)	nt	19µM*	-1%	nt	nt
